The values that follow come from PubChem BioAssay (NCI).

“And” between values parts separate entries of the source, which are not always exact repeats. Identical values can stand only once. This is part of a sample that, as a whole, favours compounds with a hit. Of some 83,000 tested, about 20% had one in any assay.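 Single-concentration screen, 48 h exposure, 96-well plates. Endpoint: percent growth. Below 10 = active.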 The source made the active and inactive calls.

Some test systems named below: NCI-H23 lung; NCI-H226 lung; NCI-H322M lung; HOP-62 NSCLC; HOP-92 NSCLC; NCI-H522 lung; A549/ATCC NSCLC; 786-0 renal; COLO 205 colon; NCI-H460 lung.
What all share (assay): NCI-60 one-dose screen, 48 h (100 = growth as untreated, 0 = no growth, -100 = all killed)
Common to all, as to conditions: 10 µM

With `CC[C@@H](C)[C@@H]1NC(=O)C(NC(=O)C(CC(C)C)N(C)C(=O)C2CCCN2C(=O)C(C)O)C(C)OC(=O)C(Cc2ccc(OC)cc2)N(C)C(=O)C2CCCN2C(=O)C(CC(C)C)NC(=O)C(C)C(=O)C(C(C)C)OC(=O)C[C@H]1O` (stereo not given in full), the growth in the test with NCI-H23 lung is -46.2% (active); in the test with NCI-H226 lung, -58.9% (active); in the test on NCI-H322M lung it was -16.5% (active); with HOP-62 NSCLC it was -42.9% (active); in the test on HOP-92 NSCLC, -41.9% (active); in the test with NCI-H522 lung it was -43.2% (active). The growth in the test with A549/ATCC NSCLC was -80.2% (active); in the test on 786-0 renal, -37.9% (active); in the test with COLO 205 colon it was -69.5% (active).
On to `Cc1cc([N+](=O)[O-])c2ccccc2[n+]1[O-]`, for which the growth with NCI-H23 lung was -25.5% (active) and -33.7% (active); in the test with NCI-H226 lung, -4.63% (active) and -12.9% (active); in the test on HOP-62 NSCLC it was -20.4% (active) and -36.8% (active); in the test with NCI-H460 lung, -26.5% (active) and -38.4% (active); in the test with HOP-92 NSCLC it was -8.69% (active) and -36.2% (active); with NCI-H522 lung it was -38.1% (active) and -83% (active). Moreover, the growth in the test on A549/ATCC NSCLC was -23.4% (active) and -36.1% (active); in the test with 786-0 renal it was -31.9% (active) and -30.8% (active); in the test on COLO 205 colon, -63.1% (active) and -95.1% (active).
For `COc1cc([C@@H]2c3cc4c(c(O)c3C[C@H]3COC(=O)[C@@H]32)OCO4)cc(OC)c1OC`, the growth in the test with NCI-H23 lung is 17.3% (inactive); in the test with NCI-H226 lung, 48.8% (inactive); in the test with NCI-H322M lung it was 21.9% (inactive); in the test on NCI-H460 lung, 0.25% (active); with HOP-92 NSCLC, -31.4% (active); with NCI-H522 lung, -25% (active). In addition, the growth was 24.9% (inactive) with A549/ATCC NSCLC, -69.8% (active) in the test on 786-0 renal and -69.5% (active) in the test with COLO 205 colon.
Consider `COC12c3c(C)cc(O)c4c(=O)occ(c34)C(=O)C1C13COC(=O)c4c(O)cc(C)c(c41)C(=O)C2C3OC(C)=O` (stereo not given), for which the growth with NCI-H23 lung was 99.7% (inactive); in the test on NCI-H226 lung, 100% (inactive); in the test on NCI-H322M lung, 95.4% (inactive); in the test on HOP-62 NSCLC, 82.3% (inactive); in the test on HOP-92 NSCLC it was -9.88% (active); in the test with A549/ATCC NSCLC, 107% (inactive). Moreover, the growth with 786-0 renal was 95.7% (inactive); in the test on COLO 205 colon, 103% (inactive).
With `O=[N+]([O-])c1ccc(N2CCOCC2)c2c1no[n+]2[O-]`, the growth is 13.1% (inactive) in the test on NCI-H23 lung; 35.7% (inactive) in the test on NCI-H226 lung; 28.1% (inactive) in the test on NCI-H322M lung; 8.11% (active) in the test on HOP-62 NSCLC; -31.9% (active) in the test with HOP-92 NSCLC; -70.5% (active) with NCI-H522 lung. Moreover, the growth with A549/ATCC NSCLC was 21.4% (inactive); in the test with 786-0 renal, -12.8% (active); in the test with COLO 205 colon, -53.1% (active).
Take `Cc1ccc(C(=O)C2C(c3ccccc3)N2C2CCCCC2)cc1` (stereo not given): the growth in the test with NCI-H23 lung is 102% (inactive) and 88.4% (inactive); in the test on NCI-H226 lung, 100% (inactive) and 94.7% (inactive); with HOP-62 NSCLC, 112% (inactive) and 101% (inactive); in the test on NCI-H460 lung, 98.6% (inactive) and 92% (inactive); with HOP-92 NSCLC, 78.1% (inactive); in the test with NCI-H522 lung, 90.5% (inactive) and 75.5% (inactive). The growth in the test with A549/ATCC NSCLC is 99.9% (inactive) and 105% (inactive); with 786-0 renal, 101% (inactive) and 97.6% (inactive); in the test on COLO 205 colon, 126% (inactive) and 110% (inactive).
With `CC[C@@]1(O)C[C@H](OC2CC(N(C)C)C(O)C(C)O2)c2c(cc3c(c2O)C(=O)c2c(O)ccc(O)c2C3=O)[C@H]1C(=O)OC` (stereo not given in full), the growth in the test on NCI-H23 lung is -79.6% (active); in the test with NCI-H226 lung, -62.3% (active); in the test with NCI-H322M lung, -78.6% (active); in the test with HOP-62 NSCLC, -69.6% (active); with HOP-92 NSCLC, -68.9% (active); in the test on NCI-H522 lung, -70.1% (active). Besides, the growth with A549/ATCC NSCLC was -84.8% (active); in the test with 786-0 renal, -97.5% (active); in the test with COLO 205 colon it was -80.1% (active).
As for `COc1cc(/C=C(/C)[N+](=O)[O-])ccc1O`, the growth in the test on NCI-H23 lung is 61.1% (inactive) and 81.4% (inactive); with NCI-H226 lung, 86.7% (inactive) and 91% (inactive); with HOP-62 NSCLC, 55.6% (inactive) and 47.6% (inactive); with NCI-H460 lung, 43% (inactive) and 21.5% (inactive); with HOP-92 NSCLC, 41.3% (inactive); in the test on NCI-H522 lung, -78.2% (active) and -84.9% (active). The growth in the test with A549/ATCC NSCLC is 57.4% (inactive) and 48.9% (inactive); in the test with 786-0 renal it was 50% (inactive) and -13.4% (active); in the test with COLO 205 colon it was 60.8% (inactive) and 47.9% (inactive).
For `CC/C(=C/c1ccc(OC)cc1)[N+](=O)[O-]`, the growth is 51.8% (inactive) with NCI-H23 lung; -12.5% (active) in the test on NCI-H226 lung; 86% (inactive) in the test with NCI-H322M lung; 78.1% (inactive) in the test on HOP-62 NSCLC; -47.7% (active) in the test with NCI-H522 lung; 62.3% (inactive) with A549/ATCC NSCLC. The growth was -83.5% (active) with 786-0 renal and -60.3% (active) in the test on COLO 205 colon.
Consider `C/C(=C\c1ccc(Cl)c(Cl)c1)[N+](=O)[O-]`, for which the growth in the test with NCI-H23 lung was 44.6% (inactive) and 94.8% (inactive); with NCI-H226 lung it was 98.1% (inactive); in the test on HOP-62 NSCLC it was 86.9% (inactive); with NCI-H460 lung it was 55.6% (inactive) and 105% (inactive); in the test with HOP-92 NSCLC, -29.8% (active) and 89.5% (inactive); with NCI-H522 lung it was -87.3% (active) and 82.6% (inactive). The growth is 74.3% (inactive) and 76.6% (inactive) in the test with A549/ATCC NSCLC; 45.8% (inactive) and 94.9% (inactive) in the test on 786-0 renal; -57.9% (active) and 101% (inactive) in the test with COLO 205 colon.
Take `C=NCC#N`: the growth was 97.8% (inactive) and 97.9% (inactive) with NCI-H23 lung; 107% (inactive) and 99.3% (inactive) with NCI-H226 lung; 93.2% (inactive) and 93.4% (inactive) with HOP-62 NSCLC; 102% (inactive) and 120% (inactive) in the test with NCI-H460 lung; 97.6% (inactive) with HOP-92 NSCLC; 68.8% (inactive) and 103% (inactive) in the test with NCI-H522 lung. The growth is 110% (inactive) and 104% (inactive) with A549/ATCC NSCLC; 99.4% (inactive) and 103% (inactive) in the test with 786-0 renal; 113% (inactive) and 111% (inactive) in the test on COLO 205 colon.
`COc1ccc(/C=C\[N+](=O)[O-])cc1OC`: the growth is 83.9% (inactive) and 65.5% (inactive) in the test with NCI-H23 lung; 101% (inactive) and 77.5% (inactive) in the test on NCI-H226 lung; 107% (inactive) and 88% (inactive) with HOP-62 NSCLC; 45.6% (inactive) and 63.3% (inactive) in the test with NCI-H460 lung; 92.8% (inactive) and 82.3% (inactive) with HOP-92 NSCLC; 80.6% (inactive) and 75.6% (inactive) in the test on NCI-H522 lung. Further, the growth in the test on A549/ATCC NSCLC is 67.9% (inactive) and 68.7% (inactive); with 786-0 renal, 96.4% (inactive) and 47.9% (inactive); in the test on COLO 205 colon, 76.5% (inactive) and 64.5% (inactive).
Turning to `O=C1CCC(=O)N1SC(Cl)(Cl)Cl`, the growth in the test on NCI-H23 lung is 108% (inactive); with NCI-H226 lung, 101% (inactive); in the test with NCI-H322M lung, 106% (inactive); in the test with HOP-62 NSCLC, 113% (inactive); in the test on HOP-92 NSCLC it was 105% (inactive); in the test on NCI-H522 lung, 80.4% (inactive). The results for the growth in the test with A549/ATCC NSCLC, in the test with 786-0 renal and in the test on COLO 205 colon were 107% (inactive), 106% (inactive) and 112% (inactive), respectively.
